Source: PubChem (National Center for Advancing Translational Sciences (NCATS))
G9a block – qHTS Assay for Inhibitors of Histone Lysine Methyltransferase G9a | Histone-lysine N-methyltransferase EHMT2 (Homo sapiens), Q96KQ7 | G9a H3K9 monomethylation, AlphaScreen, 2 h | Potency, µM (doses to about 102 µM), inactives show top-dose activity, negative = inhibition, hits mostly inhibitors | actives 8.8% (n = 350,000) | AID 504332, 2011; further: potency means the concentration at half of the fitted maximal effect; on the % scale 0 is the no-effect control and ±100 the full control effect; nearly all actives have a fitted effect of over 75% in size
Target sequence (Q96KQ7 913-1193 limits assumed): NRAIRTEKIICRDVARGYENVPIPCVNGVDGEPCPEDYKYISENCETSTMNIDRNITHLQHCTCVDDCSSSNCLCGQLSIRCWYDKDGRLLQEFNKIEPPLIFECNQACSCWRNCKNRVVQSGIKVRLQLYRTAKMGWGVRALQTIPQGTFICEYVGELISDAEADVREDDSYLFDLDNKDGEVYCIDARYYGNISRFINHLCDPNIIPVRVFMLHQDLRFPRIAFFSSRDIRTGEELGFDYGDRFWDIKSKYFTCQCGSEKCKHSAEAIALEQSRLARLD
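AlphaScreen detection with an anti-monomethyl H3K9 antibody quantified product after a 2 h room-temperature reaction containing 500 nM biotinylated H3K9 peptide, 20 µM SAM and 20 nM enzyme, which had been preincubated 15 min with compound.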
JMJD2A Tudor – qHTS Assay for Inhibitors of JMJD2A-Tudor Domain; AlphaScreen JMJD2A-Tudor / H3K4me3 peptide binding; Potency, µM (highest dose often 114 µM), without a hit: at the top dose activity change, negative = inhibition, hits mostly inhibitors; actives 4.4% (n = 390,000); AID 504339, 2011; further: potency means the concentration at half of the fitted maximal effect; on the % scale 0 is the no-effect control and ±100 the full control effect; nearly all actives have a fitted effect of over 50% in size
BAZ2B block – qHTS Assay for Inhibitors of BAZ2B | Bromodomain adjacent to zinc finger domain protein 2B (Homo sapiens), Q9UIF8 | AlphaScreen BAZ2B-H3K14Ac peptide displacement | Potency, µM (highest dose often 114 µM), inactives show at the highest dose activity change, negative = inhibition, usual class: inhibitors | actives 4.4% (n = 360,000) | AID 504333, 2011; further: potency means the concentration at half of the fitted maximal effect; on the % scale 0 is the no-effect control and ±100 the full control effect; nearly all actives have a fitted effect of over 60% in size
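In this displacement format the biotinylated H3(5-23) peptide acetylated at Lys14 serves as ligand at 50 nM, with BAZ2B at 50 nM in PBS pH 7.4 containing 0.01% Tween-20. Donor and acceptor beads are 10 ug/mL final.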
L3MBTL1 inh – qHTS Assay for the Inhibitors of L3MBTL1; Lethal(3)malignant brain tumor-like protein 1 (Homo sapiens), Q9Y468; AlphaScreen L3MBTL1–H3K9me1 peptide binding; Potency, µM (top dose mostly 57.1 µM), for the others: top-dose activity, negative = inhibition, most hits filed as inhibitors; actives 0.66% (n = 230,000); further: potency means the concentration at half of the fitted maximal effect; on the % scale 0 is the no-effect control and ±100 the full control effect; nearly all actives have a fitted effect of over 60% in size
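First, the protein-peptide complex forms for 30 min at room temperature (L3MBTL1 50 nM, biotinylated H3K9me1 peptide 75 nM). Next, compounds are pin-transferred and incubated 30 min. Finally, AlphaScreen beads are added and read after 30 min.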
HP1b binding inh – HTS for Inhibitors of HP1-beta Chromodomain Interactions with Methylated Histone Tails | Chromobox protein homolog 1 (Homo sapiens), P83916 | AlphaScreen HP1-beta / biotin-H3K9me3 peptide binding | Potency, µM (doses to about 114 µM), without a hit: at the top dose activity change, negative = inhibition, usual class: inhibitors | actives 0.56% (n = 390,000); further: potency means the concentration at half of the fitted maximal effect; nearly all actives have a fitted effect of over 70% in size
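HP1-beta protein (50 nM final) preincubated 30 min at room temperature with biotinylated H3(1-18)K9me3 peptide (50 nM) in PBS pH 7.4, 0.01% Tween-20, then compound added for 30 min. AlphaScreen streptavidin donor/nickel chelate acceptor beads (10 ug/mL final), 30 min dark, luminescence read.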
PI5P4K alpha inh – qHTS for Inhibitors of phosphatidylinositol 5-phosphate 4-kinase (PI5P4K); PI5P4Kalpha enzyme, ADP-Glo luminescence, 60 min; hits give low values; max response, %; actives 1.2% (n = 330,000); AID 652105, 2013; active means max response of -50% or lower; inconclusive means between -30% and -50%; inactive means -30% or higher; further: value at the top dose of about 77 µM; on the % scale 0 is the no-effect control and ±100 the full control effect
Target sequence (P48426 whole entry, looked up): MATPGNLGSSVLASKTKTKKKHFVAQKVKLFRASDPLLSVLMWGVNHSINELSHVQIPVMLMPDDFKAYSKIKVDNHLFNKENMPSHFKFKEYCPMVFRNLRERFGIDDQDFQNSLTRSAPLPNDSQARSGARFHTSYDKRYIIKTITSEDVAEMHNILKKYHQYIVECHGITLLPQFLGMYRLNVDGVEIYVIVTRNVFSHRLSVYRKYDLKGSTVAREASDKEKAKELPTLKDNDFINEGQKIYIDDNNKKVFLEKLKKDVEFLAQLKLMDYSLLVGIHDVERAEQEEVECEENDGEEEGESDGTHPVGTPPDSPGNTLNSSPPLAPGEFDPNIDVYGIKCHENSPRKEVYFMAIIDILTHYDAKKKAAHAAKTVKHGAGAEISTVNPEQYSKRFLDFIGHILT
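PI5P4Kalpha ADP-Glo assay; 5 microM ATP final; 60 min RT reaction; HEPES pH 7.4/EGTA/CHAPS, 5% DMSO; controls lacking substrate or enzyme; luminescent end-point.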
The depositor's hits bear a star; ? = inconclusive; / = no result given; ! = a repeat was not active; [ ] = dose if it differs, or a comment. Sampled rows, rich in hits. Any-hit rate of the full collection: about 11%. Unless noted, the call rests on the fitted dose curve; in most records, active means well fitted inhibition curve with a large enough effect; inconclusive means small, poorly fitted or top-dose-only effect; inactive means no such curve, though single readings can be large or run the other way.

SMILES	G9a block	JMJD2A Tudor	BAZ2B block	L3MBTL1 inh	HP1b binding inh	PI5P4K alpha inh
CN(Cc1ccccc1)C(=S)NC(=O)C1CCCCC1	-44.7%	-9.7%	-0.1%	2.9%	45.8%	-7.0
CC(=O)c1sc(N/N=C2\CC3CC2C(C)C3(C)C)nc1C (configuration not stated)	39.8µM*	?	?	-29.3%	-12.5%	-3.7
COc1ccc(C2=NOC3(CC(=O)N(c4ccc(F)cc4)C3=O)C2)c(OC)c1 (configuration not stated)	50.1µM*	-27.0%	-28.9%	/	6.0%	/
COc1ccc(OCc2n[nH]c(=S)o2)cc1	?	?	-27.9%	/	2.8%	?
CCc1ccccc1NC(=O)CN1C(=O)CCc2cc(S(=O)(=O)N3CCCCC3)ccc21	-33.4%[59 µM]	-16.9%	-3.2%	/	16.3%	/
CCOC(=O)CNC(=O)CSc1nnc(SCC(=O)NCC(=O)OCC)s1	17.8µM*	6.0%	-0.6%	-7.2%	27.3%	/
O=C(NC1CCCCCC1)C1c2ccccc2C(=O)N1Cc1ccccc1Cl (configuration not stated)	2.5%[59 µM]	-0.7%	1.4%	/	30.5%	/
COc1cc(/C=N/NC(=O)c2ccc3c(c2)OCO3)ccc1O	?	1.1%	-5.1%	/	59.3%	3.5
Cc1cc2c(s1)c1cnn(Cc3ccc(C)c(F)c3F)c(=O)c1n2C	/	-19.2%	/	/	/	/
COC(=O)c1sccc1S(=O)(=O)N(CC(=O)Nc1cc(C)ccc1C)c1ccc(C)c(C)c1	12.3%[59 µM]	-8.3%	-22.3%	/	26.9%	/
CC(C)C[C@H](NC(=O)c1nc[nH]c1C(=O)N[C@@H](CCCCN)C(=O)OC(C)(C)C)C(=O)OC(C)(C)C	/	-35.2%	/	-2.1%	32.4%	19.1
COC(=O)c1ccc(N2CCc3ccccc32)c([N+](=O)[O-])c1	15.8µM*	14.1µM*	7.94µM*	/	?	-15.2
CCOc1ccc(NC(=O)CSc2oc(-c3ccco3)nc2S(=O)(=O)c2ccccc2)cc1	0.1%[59 µM]	-6.5%	-15.3%	/	20.1%	/
COc1ccc(Oc2ncc3nc(-c4cc(F)cc(F)c4)c(=O)n(C[C@H]4CCCO4)c3n2)cc1	14.1%[0.501 µM]	/	/	/	/	/
Cn1cnc2c1c(=O)n(Cc1cccc(Br)c1)c(=O)n2C	-6.7%[12.7 µM]	-20.7%	10.0%	/	14.8%	-10.5
CS(=O)(=O)N1CCN(C/C=C/c2ccccc2)CC1	?	-2.2%	-11.3%	/	43.5%	0.2
COc1cc2c(OC(C)=O)c3c(c(-c4ccc5c(c4)OCO5)c2cc1OC)C(=O)OC3	-9.5%[59 µM]	89.1µM*!	-4.9%	1.4%	?	-8.1
CCCCn1c(-c2sccc2C)n[nH]c1=S	7.94µM*	4.47µM*	-18.1%	-12.9%	?	-14.6
Nc1ccccc1SCC(=O)Nc1ccc2c(c1)OCO2	67.3%	-16.0%	9.4%	/	18.8%	-9.4
O=C(NCCCN1CCCC1)C1CCN(C(=O)c2cc3sccc3n2Cc2ccc(F)cc2)CC1	50.1µM*	-18.9%	?	/	16.3%	/
Brc1c(CSc2nncn2-c2ccccc2)nc2sccn12	42.6%[59 µM]	-15.3%	39.1%	46.8%	13.1%	/
CC(C)CC(=O)Nc1ccc(S(=O)(=O)N2CCCC2)cc1	17.9%[59 µM]	-10.6%	-0.4%	3.8%	27.2%	4.5
O=[N+]([O-])c1ccc(Cl)cc1Sc1nc2ccccc2o1	?	44.7µM*	14.1µM*	?	12.6µM*	/
S=C(c1ccc(-c2ccc(Cl)cc2)o1)N1CCCCC1	12.6µM*	22.4µM*	28.2µM*	?	?	/
O=C(O)c1cccc(-c2ccc(/C=N/Nc3ccc([N+](=O)[O-])cc3)o2)c1	/	-27.5%	44.7µM*	/	-21.0%	-20.6
SMILES	G9a block	JMJD2A Tudor	BAZ2B block	L3MBTL1 inh	HP1b binding inh	PI5P4K alpha inh
COC(=O)c1ccc(NC(=O)c2c(-c3ccccc3)c(-c3ccccc3)nn(C)c2=O)cc1	?	-19.8%	-18.8%	/	3.1%	/
CCc1nn(CC(=O)NCCCN2CCOCC2)c(=O)c2cc3sccc3n12	11.9%	6.8%	-13.4%	/	39.7%	0.4
O=C1CCCC2=C1C(c1ccccc1)NC(=S)N2 (configuration not stated)	15.9%	-14.8%	20.7%	1.0%	9.9%	-3.3
CC[C@@H]1/C=C(\C)C[C@H](C)C[C@H](OC)[C@H]2O[C@@](O)(C(=O)C(=O)N3CCCC[C@H]3C(=O)O[C@H](/C(C)=C/[C@@H]3CC[C@H](Cl)[C@H](OC)C3)[C@H](C)[C@@H](O)CC1=O)[C@H](C)C[C@@H]2OC	-15.9%[12.7 µM]	/	/	/	/	/
COc1ccc(S(=O)(=O)N2CCN(CC3CC=CCC3)CC2)cc1 (configuration not stated)	20.9%	-13.3%	2.8%	/	27.4%	-4.5
O=C(CSc1nc2ccccc2n1CCc1ccccc1)NC1CCS(=O)(=O)C1 (configuration not stated)	2µM*	-7.0%	-4.7%	/	42.4%	0.9
CCOc1ncccc1C(=O)Nc1cc(S(=O)(=O)N2CCCCC2)ccc1OC	10µM*	-17.7%	13.1%	-3.3%	21.1%[57 µM]	3.3
O=C(NCC1COc2ccccc2O1)c1cccc(S(=O)(=O)N2CCCCC2)c1 (configuration not stated)	9.2%[12.7 µM]	-7.4%	-14.4%	-5.6%	47.3%	0.9
Cc1c(NC(=O)C(=O)/C=C(\O)c2ccc(Cl)cc2)c(=O)n(-c2ccccc2)n1C	-18.0%[59 µM]	12.6µM*	?	1.9%	-1.3%	-1.6
Nc1ncnc2c1[nH]c(=S)n2C1OC(CO)C(O)C1O (configuration not stated)	/	?	/	/	-29.8%[57 µM]	/
Cc1ccccc1-n1c(-c2csc3ccccc23)n[nH]c1=S	2µM*	?	-37.7%	-7.2%	10.4%	-8.9
C=CCc1c(C)nc2c(C)cccc2c1SC(=N)N	/	18.3%	-1.8%	10.6%	65.0%	17.4
COc1ccc(C(=O)N2CC(=O)Nc3ccc(C)cc3C2c2ccc(F)cc2)c(OC)c1 (configuration not stated)	-2.9%[59 µM]	-13.7%	-2.7%	/	28.2%	/
CC(C)CC1=NN(C(=O)c2ccncc2)C(O)(C(F)(F)F)C1 (configuration not stated)	2.4%	39.8µM*	0.8%	-9.3%	9.9%	-16.8
Cc1cc(=O)[nH]c2nnc(SCc3ccccc3F)n12	15.1%[59 µM]	-8.4%	-3.8%	/	20.4%	/
Cc1ccc(S(=O)(=O)CCC(=O)Nc2nc(-c3ccncc3)cs2)cc1	39.8µM*	14.4%	-37.8%	/	42.7%	-15.3
CC(C)CCn1c(=O)c2cccnc2n(CC(=O)Nc2ccccc2)c1=O	-4.8%[59 µM]	0.0%	6.8%	/	30.9%	/
Cc1nc2cnc(Nc3ccccc3)nc2n(CCc2ccccc2)c1=O	3.9%[0.501 µM]	/	/	/	/	/
Oc1c(Cl)cc(Cl)cc1CNn1cnnc1	/	-7.6%	-15.5%	-9.4%	-13.2%	3.0
COc1ccccc1-n1c(Cc2cccs2)n[nH]c1=S	3.55µM*	-10.5%	-7.0%	3.6%	32.8%	-7.0
O=C(COc1ccccc1[N+](=O)[O-])N1CCCc2ccccc21	70.8µM*	-15.4%	-6.6%	/	19.0%	-6.6
O=C(NCCCn1ccnc1)C(=O)NCC1OCCN1S(=O)(=O)c1ccc(Cl)cc1 (configuration not stated)	-13.8%	79.4µM*	12.6µM*	?	24.2%	6.6
